Measurements from ChEMBL document CHEMBL2218924, “A broad activity screen in support of a chemogenomic map for kinase signalling research and drug discovery” (Biochem J, 2013).

target: T1, Interleukin-1 receptor-associated kinase 4 (Homo sapiens) (UniProt Q9NWZ3); conditions: at 10 µM
T1 sequence (whole entry): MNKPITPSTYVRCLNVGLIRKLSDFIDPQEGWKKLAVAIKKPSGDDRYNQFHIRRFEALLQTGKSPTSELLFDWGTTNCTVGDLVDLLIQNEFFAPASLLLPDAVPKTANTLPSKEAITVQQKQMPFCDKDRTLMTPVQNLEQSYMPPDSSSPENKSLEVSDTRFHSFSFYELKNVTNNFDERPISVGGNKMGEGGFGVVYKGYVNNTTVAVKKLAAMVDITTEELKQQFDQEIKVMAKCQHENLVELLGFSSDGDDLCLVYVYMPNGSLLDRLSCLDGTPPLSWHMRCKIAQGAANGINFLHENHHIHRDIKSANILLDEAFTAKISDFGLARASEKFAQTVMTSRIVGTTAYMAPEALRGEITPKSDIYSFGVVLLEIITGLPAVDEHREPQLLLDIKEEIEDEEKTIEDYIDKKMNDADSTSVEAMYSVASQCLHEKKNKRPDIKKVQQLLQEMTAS

Structure (SMILES)	residual activity
Nc1nc(Nc2ccc(S(N)(=O)=O)cc2)nn1C(=O)c1c(F)cccc1F	37%
Nc1n[nH]c2nc3ccccc3nc12	67%
CCOc1nc(NC(=O)Cc2cc(OC)ccc2OC)cc(N)c1C#N	81%
COc1ccc(CNC(=O)Nc2ncc([N+](=O)[O-])s2)cc1	78%
COc1cc2ncnc(Nc3cccc(Cl)c3)c2cc1OC	5%
Cc1cc(C)c(/C=C2\C(=O)Nc3ccccc32)[nH]1	13%
N#Cc1c(NC(=O)c2cccc3ccccc23)sc2c1CCCC2	72%
Nc1ncnc2c1cnn2-c1ccccc1	84%
NC(=O)Nc1sc(-c2ccc(F)cc2)cc1C(N)=O	9%
O=C(Nc1nc2ccccc2n1CCN1CCOCC1)c1cccc([N+](=O)[O-])c1	15%
Cn1c2ccccc2c2c3c(c4c5ccccc5n(CCC#N)c4c21)CNC3=O	4%
CC(C)(C)c1nc2c3ccc(F)cc3c3c(=O)[nH]ccc3c2[nH]1	53%
c1ccc(-c2cnc(Nc3ccc(OCCN4CCCC4)cc3)s2)cc1	80%
O=C1Nc2ccccc2/C1=C\c1c(Cl)[nH]c2ccccc12	69%
COc1cc2c(cc1OC)-c1n[nH]c(Nc3cccc(F)c3)c1C2	34%
O=C(c1cc2cc(O)ccc2[nH]1)c1cc2cc(O)ccc2[nH]1	20%
O=C1NC(=O)C(c2cn(CCCn3ccnc3)c3ccccc23)=C1Nc1ccccc1	32%
CCCCc1c(-c2ccc(O)cc2)[nH]c2nccnc12	26%
NC(=O)c1ccc(-c2nc(-c3ccc4c(c3)OCCO4)c(-c3ccccn3)[nH]2)cc1	97%
O=C(c1ccccc1)c1ccc(N2CCOCC2)cc1O	93%
COc1ccc(-c2cnc3c(-c4ccsc4)cnn3c2)cc1	94%

target: Insulin receptor-related protein (Homo sapiens) (UniProt P14616); conditions: at 1 µM
Sequence (P14616 27-742 limits assumed): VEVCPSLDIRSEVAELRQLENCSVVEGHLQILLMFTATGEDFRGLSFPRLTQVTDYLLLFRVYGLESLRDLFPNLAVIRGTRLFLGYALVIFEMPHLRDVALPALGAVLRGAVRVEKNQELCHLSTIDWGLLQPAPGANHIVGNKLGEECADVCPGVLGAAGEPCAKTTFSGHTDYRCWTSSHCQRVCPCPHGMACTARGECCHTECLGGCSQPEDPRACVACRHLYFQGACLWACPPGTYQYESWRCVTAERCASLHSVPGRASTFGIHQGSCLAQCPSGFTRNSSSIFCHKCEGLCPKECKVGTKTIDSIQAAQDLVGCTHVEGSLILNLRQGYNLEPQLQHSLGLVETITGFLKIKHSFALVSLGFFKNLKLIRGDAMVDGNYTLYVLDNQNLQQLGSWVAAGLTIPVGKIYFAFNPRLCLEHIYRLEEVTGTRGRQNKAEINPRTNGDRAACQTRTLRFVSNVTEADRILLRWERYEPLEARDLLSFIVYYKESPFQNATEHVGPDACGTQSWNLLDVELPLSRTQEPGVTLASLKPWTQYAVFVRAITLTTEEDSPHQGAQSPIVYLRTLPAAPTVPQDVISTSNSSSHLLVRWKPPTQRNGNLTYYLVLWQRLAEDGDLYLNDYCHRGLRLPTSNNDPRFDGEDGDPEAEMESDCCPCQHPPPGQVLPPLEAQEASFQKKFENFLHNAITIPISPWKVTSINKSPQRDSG
Sequence (P14616 747-1297 limits assumed): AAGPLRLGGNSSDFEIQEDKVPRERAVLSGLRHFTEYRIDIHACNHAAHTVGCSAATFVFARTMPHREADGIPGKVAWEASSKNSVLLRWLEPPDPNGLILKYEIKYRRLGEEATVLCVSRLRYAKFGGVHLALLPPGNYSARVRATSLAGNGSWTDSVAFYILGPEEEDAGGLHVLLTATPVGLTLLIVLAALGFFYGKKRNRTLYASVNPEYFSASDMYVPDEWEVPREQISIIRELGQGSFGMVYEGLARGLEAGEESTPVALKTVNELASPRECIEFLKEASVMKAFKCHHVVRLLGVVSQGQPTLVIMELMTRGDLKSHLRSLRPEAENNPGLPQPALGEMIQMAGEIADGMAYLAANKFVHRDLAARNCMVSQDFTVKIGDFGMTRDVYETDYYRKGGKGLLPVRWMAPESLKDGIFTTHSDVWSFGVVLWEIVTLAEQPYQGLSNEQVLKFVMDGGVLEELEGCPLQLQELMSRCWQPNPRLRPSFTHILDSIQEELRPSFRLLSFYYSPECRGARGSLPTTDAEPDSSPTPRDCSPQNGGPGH

Structure (SMILES)	residual activity
Nc1nc(Nc2ccc(S(N)(=O)=O)cc2)nn1C(=O)c1c(F)cccc1F	112%
COc1cc2nccc(Oc3ccc(NC(=O)Nc4cc(C)on4)c(Cl)c3)c2cc1OC	102%
Nc1n[nH]c2nc3ccccc3nc12	122%
COc1cc2ncnc(Nc3cccc(Cl)c3)c2cc1OC	105%
Cc1cc(C)c(/C=C2\C(=O)Nc3ccccc32)[nH]1	65%
CC(C)N(CCC(=O)c1ccc2ccccc2c1)Cc1ccccc1	131%
NC(=O)c1cccc(-c2cc(Nc3ccc(OC(F)(F)F)cc3)ncn2)c1	139%
Nc1ncnc2c1cnn2-c1ccccc1	135%
NC(=O)Nc1sc(-c2ccc(F)cc2)cc1C(N)=O	69%
Cn1c2ccccc2c2c3c(c4c5ccccc5n(CCC#N)c4c21)CNC3=O	69%
CC(C)(C)c1nc2c3ccc(F)cc3c3c(=O)[nH]ccc3c2[nH]1	101%
c1ccc(-c2cnc(Nc3ccc(OCCN4CCCC4)cc3)s2)cc1	135%
Oc1cccc(-c2nc(N3CCOCC3)c3oc4ncccc4c3n2)c1	128%
COc1cc2c(cc1OC)-c1n[nH]c(Nc3cccc(F)c3)c1C2	99%
Fc1ccc(-c2nc3n(c2-c2ccncc2)CCS3)cc1	128%
O=C1NC(=O)C(c2cn(CCCn3ccnc3)c3ccccc23)=C1Nc1ccccc1	135%
NC(=O)c1ccc(-c2nc(-c3ccc4c(c3)OCCO4)c(-c3ccccn3)[nH]2)cc1	124%
O=C(c1ccccc1)c1ccc(N2CCOCC2)cc1O	131%
Nc1nccc(-c2c(-c3ccc(F)cc3)ncn2C2CCNCC2)n1	140%
COc1ccc(COc2ccc(Cc3cnc(N)nc3N)cc2OC)cc1	137%
